# Measurements taken from the supplement of paper PMC3334620.
# The full ranking holds about 33,000 sequences; the median of “E-score (-0.5 to 0.5)” is about -0.01, and the highest 2% start at about 0.26. The list comes from a sample in which the highest values are over-represented; it also holds similar and randomly drawn sequences.
# Target: Ste12 (UniProt P13574)
# Test: PBM E-score (8-mer binding enrichment) (E-score (-0.5 to 0.5)); higher = stronger / more preferred TF binding
# Settings: protein concentration: 200 nM; construct: GST-DNA-binding domain
# Method: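 Universal 'all 10-mer' protein binding microarrays (Agilent AMADID 015681) probed with GST-tagged S. cerevisiae TFs (full-length or DBD) made by in vitro transcription/translation (PURExpress), about 100-200 nM. Bound TF was detected with fluorescent anti-GST. Each ungapped 8-mer (which stands for itself and its reverse complement) is scored by the PBM enrichment score (E-score), a modified Wilcoxon-Mann-Whitney statistic from -0.5 to +0.5, computed with the Universal PBM Analysis Suite. Scale: above 0.35 generally sequence-specific binding.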
# UniProt P13574, sequence (P13574 whole entry): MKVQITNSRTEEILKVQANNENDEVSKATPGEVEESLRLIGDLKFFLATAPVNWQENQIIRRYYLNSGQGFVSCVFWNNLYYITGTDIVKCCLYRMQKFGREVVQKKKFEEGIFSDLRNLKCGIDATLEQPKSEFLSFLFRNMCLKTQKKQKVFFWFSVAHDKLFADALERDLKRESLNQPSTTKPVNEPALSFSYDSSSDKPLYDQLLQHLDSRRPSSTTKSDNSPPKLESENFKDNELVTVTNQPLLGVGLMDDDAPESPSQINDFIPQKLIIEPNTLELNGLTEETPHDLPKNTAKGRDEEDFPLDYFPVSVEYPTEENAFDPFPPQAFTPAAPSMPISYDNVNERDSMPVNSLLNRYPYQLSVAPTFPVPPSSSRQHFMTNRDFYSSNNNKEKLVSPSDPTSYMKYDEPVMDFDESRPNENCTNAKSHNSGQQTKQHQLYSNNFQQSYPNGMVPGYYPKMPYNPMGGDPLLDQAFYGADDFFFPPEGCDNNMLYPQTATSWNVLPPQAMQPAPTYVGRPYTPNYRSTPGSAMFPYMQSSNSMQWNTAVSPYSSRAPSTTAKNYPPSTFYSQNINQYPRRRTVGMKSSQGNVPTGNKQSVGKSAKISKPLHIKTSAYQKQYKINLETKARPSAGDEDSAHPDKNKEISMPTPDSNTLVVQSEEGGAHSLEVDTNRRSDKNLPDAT
row,Sequence,PBM E-score
1,CCGCGCGG,0.321
2,CAAAAACA,0.153
3,CGAAAAAG,0.212
4,CCCTCCCC,0.333
5,TTAACGAA,0.262
6,CGGGAGTC,-0.12
7,TGAAACAA,0.493
8,ATCCCCTA,-0.0687
9,ATAAAAAC,0.134
10,CATCAGAA,0.0441
11,GGCCCCAA,-0.177
12,TAAACACA,0.175
13,ATAACAGA,0.115
14,AGCAAACG,-0.0967
15,ACAAACCA,0.00217
16,GGAGGGAA,-0.0917
17,ATCTCTCG,-0.0464
18,CCGCCAGG,-0.206
19,TGTCACAA,0.3
20,TTAATAAA,0.344
21,CGCCAAAA,0.227
22,ATTTAACA,0.181
23,ACCTAATC,0.0677
24,TCTGAACA,0.0453
25,AACATAAT,0.286
26,CGTGTAAG,-0.0021

row,Sequence,PBM E-score
1,CCTTAAAA,0.162
2,AGAGTAGA,-0.0237
3,CTCGTTTC,0.242
4,CACAGGTA,0.0125
5,ATGTAACG,0.241
6,CAGTGGGA,-0.0936
7,CTCGCAGC,0.0324
8,GAACAACC,0.00021
9,AACTATTC,0.264
10,CATTAGTA,0.071
11,AGTTGAAA,0.19
12,ACGTTCTC,0.0364
13,TTACCAAA,0.263
14,TACGTCGA,0.0119
15,CTTTCAAA,0.246
16,AAACAACC,0.277
17,CAGGCAAA,0.0381
18,ACAGAAGC,-0.0242
19,AGGAAAAC,-0.0394
20,AAGAAGAA,0.123
21,ATTTGTTG,0.181
22,AAATTAGA,0.283
23,GTGTAAGA,0.058
24,GCCCCCAA,-0.0804
25,TAATTTAA,0.3
26,GAGCTCGC,-0.0349

row,Sequence,PBM E-score
1,ATCCGAAT,0.192
2,CCTCCCCC,-0.134
3,AAAATAAT,0.293
4,GCCGAACC,0.0313
5,CATGGCAA,0.0424
6,AATTTATA,0.274
7,TCACTTAA,0.191
8,AGTAACAA,0.0502
9,ACTTTTAG,0.101
10,AATTGAAC,-0.0364
11,GAGCTTGA,-0.176
12,GAAATGAA,0.331
13,CAACTGAA,0.201
14,TACTGATA,0.198
15,CATAAATA,0.268
16,CAGCTCAC,-0.301
17,GACTAGGA,-0.047
18,ACAAGGAC,-0.129
19,AAAGATAG,-0.0536
20,CAGGTAAA,0.248
21,ATAAAAGC,-0.00425
22,CCAAAAAA,0.251
23,GGCCCGAC,0.15
24,CGGTAGAA,-0.142
25,ATTATGAA,0.265
26,CATAAACC,0.0477

row,Sequence,PBM E-score
1,GCGAAACA,0.134
2,ATGGAAAT,0.0797
3,GCTAACAA,-0.046
4,AAAAATAT,0.339
5,CCCGGCGG,0.0682
6,AAATAGAC,-0.0352
7,AATGGGAG,0.021
8,AATTTATG,0.205
9,GAATTCTC,0.262
10,AAATTTCA,0.0583
11,ATCAATTC,0.0349
12,ATATTATG,0.303
13,CTCTCCTC,-0.168
14,CACATAAG,0.044
15,ACATAAAA,0.17
16,CCCACATC,-0.0169
17,ATAGAGCC,-0.0936
18,CTGTAAAA,0.219
19,AGCGCTAG,-0.0146
20,AAACGTGT,0.123
21,ATTGAGGG,-0.124
22,ATGTCTCC,-0.0509
23,AGTTGACG,0.019
24,ATTTGTTA,0.274
25,AATCAACA,0.29
26,AGTTTCCG,0.148

row,Sequence,PBM E-score
1,GCCTGGGA,-0.23
2,ACTGGTCC,-0.0777
3,GTTACAAA,0.384
4,ATTTCAAA,0.272
5,GACTCTAA,0.115
6,CACTCCCA,0.0996
7,ATAATATA,0.301
8,GTCCACCA,-0.342
9,GTACCAAA,0.0457
10,ATAACGAA,0.0476
11,ATGTCTCG,-0.114
12,CTTCACCC,0.0896
13,GTGCGCAC,0.355
14,AGCGCTAT,0.0744
15,ATGTTTGA,0.337
16,ACAGAAGG,-0.173
17,CAGCTCCC,-0.254
18,CGTTAAAG,0.0915
19,GATTTCCC,-0.0998
20,AAGTTTTC,0.0212
21,AACATAAA,0.249
22,AGGAAACC,-0.0955
23,AGGCCTAG,-0.218
24,AGAAACAC,0.121
25,ACTGAAAA,0.101
26,TGTTATAA,0.283

row,Sequence,PBM E-score
1,ATTTTAAG,0.161
2,ATTTCGGA,0.181
3,ATGTGTCA,0.119
4,ACCACCGG,-0.0277
5,GGCGCTTA,0.0142
6,CGAAACCA,0.209
7,TCATAAAA,0.231
8,TCAGACGA,-0.0271
9,TTTGAAAA,0.309
10,CGCCCACA,0.197
11,TACCTACA,-0.0205
12,ACTAAAAC,0.272
13,GCCAATGA,-0.228
14,GGAAAATA,0.255
15,ATAACTCA,0.044
16,ACAAACAG,0.125
17,AGAAAGGA,-0.0699
18,CAGAAACA,0.156
19,ATTTATAC,0.195
20,ACAACCAA,0.0252
21,GTTTTCCA,0.093
22,CAAAAAAA,0.352
23,AAACGGAC,0.149
24,AAAATTAC,0.188
25,CAGCCATC,-0.0408
26,ACGAAACA,0.327

row,Sequence,PBM E-score
1,TGCTCACA,-0.148
2,AAGTAGCA,0.0754
3,AAAACGCC,0.099
4,TCTTGACA,-0.0432
5,ATTGCGAC,0.277
6,GATTCATA,0.00383
7,GCAATATA,0.149
8,CTACCTTA,-0.00289
9,GCAATAAA,0.279
10,ACTATTAC,0.0443
11,AGAACTGG,-0.0181
12,AGTTTCAA,0.307
13,CAACATGA,0.0787
14,ATTTCAAC,0.161
15,AGGTTTTG,0.0633
16,ACCATACG,-0.0611
17,CAACAGTG,0.104
18,ACAGCCGT,-0.0628
19,TATTAAGA,0.0777
20,ACATGGAC,-0.00801
